Test results as given in PubChem BioAssay (Tox21).
Records with an inconclusive call do not appear. Calls of active or inactive are those of the source. Calls follow the shape of the dose curve; as a rule, active = well fitted curve in the direction sought with a large enough effect in the repeat runs; inconclusive = weak or mixed curves; inactive = no such curve, though single readings can be large; an effect the other way counts as inactive or inconclusive.

Tests used:
[1] = qHTS RealTime-Glo MT Cell Viability Assay in HepG2 cells - 40 hour (AID 1224870); also: nearly all actives have a fitted effect of over 50% in size
How it was run: (§1)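 HepG2 cells (600/well) mixed with RealTime-Glo MT reagent, settled 5 h at 37 C/5% CO2 before compound addition. Nonlytic NanoLuc luminescence from viable-cell prosubstrate reduction read repeatedly during 40 h treatment at 37 C.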

[2] = A CellTox Green Cytotoxicity Assay to monitor cytotoxicity in HEK293 cells - 40 hour (AID 1224871); also: nearly all actives have a fitted effect of over 45% in size
How it was run: (§2)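 Read-out: fluorescence of a cell-impermeant cyanine dye staining DNA of dead cells, proportional to cytotoxicity. HEK293, 600 cells/well with reagent, compound (23 nL DMSO) added after 5 h; reads at 0, 8, 16, 24, 32, 40 h.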

[3] = qHTS RealTime-Glo MT Cell Viability Assay in HepG2 cells - 8 hour (AID 1224873); also: nearly all actives have a fitted effect of over 55% in size
How it was run: as §1

[4] = qHTS RealTime-Glo MT Cell Viability Assay in HEK293 cells - 40 hour (AID 1224874); details: RealTime-Glo luminescence; max response: stronger effect = lower value; also: nearly all actives have a fitted effect of over 50% in size
How it was run: (§3)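 Luminescence readout at each listed time point; HEK293, 600 cells/well, RealTime-Glo MT reagent added with cells; compounds pinned (23 nL in DMSO) after 5 h at 37 C; continuous culture at 37 C.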

[5] = A CellTox Green Cytotoxicity Assay to monitor cytotoxicity in HEK293 cells - 24 hour (AID 1224875); also: series mostly up to about 77 µM; nearly all actives have a fitted effect of over 45% in size
How it was run: as §2

[6] = A CellTox Green Cytotoxicity Assay to monitor cytotoxicity in HepG2 cells - 16 hour (AID 1224876); also: nearly all actives have a fitted effect of over 45% in size
How it was run: (§4)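 HepG2, 600 cells/well premixed w/ CellTox Green; 5 h settle, 37 C/5% CO2; pintool cpd add (DMSO); 37 C, 40 h; fluorescence read at 0, 8, 16, 24, 32, 40 h.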

[7] = qHTS RealTime-Glo MT Cell Viability Assay in HepG2 cells - 32 hour (AID 1224877); also: nearly all actives have a fitted effect of over 55% in size
How it was run: (§5)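 HepG2 cells (600/well) were dispensed with RealTime-Glo reagents, incubated 5 h at 37 °C, then treated with compounds in DMSO for up to 40 h. Nonlytic NanoLuc luminescence reflecting viable cells was read at each stated time point.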

[8] = A CellTox Green Cytotoxicity Assay to monitor cytotoxicity in HepG2 cells - 24 hour (AID 1224878); also: nearly all actives have a fitted effect of over 45% in size
How it was run: as §4

[9] = A CellTox Green Cytotoxicity Assay to monitor cytotoxicity in HepG2 cells - 40 hour (AID 1224879); also: nearly all actives have a fitted effect of over 40% in size
How it was run: as §4

[10] = qHTS RealTime-Glo MT Cell Viability Assay in HEK293 cells - 0 hour (AID 1224880)
How it was run: as §3

[11] = A CellTox Green Cytotoxicity Assay to monitor cytotoxicity in HEK293 cells - 32 hour (AID 1224881); also: nearly all actives have a fitted effect of over 40% in size
How it was run: as §2

[12] = A CellTox Green Cytotoxicity Assay to monitor cytotoxicity in HepG2 cells - 0 hour (AID 1224882); also: nearly all actives have a fitted effect of over 35% in size
How it was run: as §4

[13] = A CellTox Green Cytotoxicity Assay to monitor cytotoxicity in HepG2 cells - 32 hour (AID 1224883); also: nearly all actives have a fitted effect of over 50% in size
How it was run: as §4

[14] = A CellTox Green Cytotoxicity Assay to monitor cytotoxicity in HEK293 cells - 8 hour (AID 1224884); also: nearly all actives have a fitted effect of over 35% in size
How it was run: as §2

[15] = qHTS RealTime-Glo MT Cell Viability Assay in HepG2 cells - 16 hour (AID 1224885); also: nearly all actives have a fitted effect of over 50% in size
How it was run: as §5

[16] = qHTS RealTime-Glo MT Cell Viability Assay in HEK293 cells - 24 hour (AID 1224886)
How it was run: (§6)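 HEK293 cells seeded with NanoLuc/prosubstrate reagent, rested 5 h at 37 C, then dosed and kept at 37 C up to 40 h. Nonlytic real-time luminescence from viable cells read at 0, 8, 16, 24, 32 and 40 h.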

[17] = qHTS RealTime-Glo MT Cell Viability Assay in HEK293 cells - 8 hour (AID 1224887)
How it was run: as §3

[18] = A CellTox Green Cytotoxicity Assay to monitor cytotoxicity in HEK293 cells - 16 hour (AID 1224888); also: nearly all actives have a fitted effect of over 35% in size
How it was run: as §2

[19] = qHTS RealTime-Glo MT Cell Viability Assay in HepG2 cells - 0 hour (AID 1224889); also: nearly all actives have a fitted effect of over 50% in size
How it was run: as §5

[20] = qHTS RealTime-Glo MT Cell Viability Assay in HEK293 cells - 16 hour (AID 1224872)
How it was run: as §6
% is scaled to controls: 0 for no effect and ±100 for the full control effect.

CC(C)(C)c1n[nH]c(=S)n(N)c1=O
inactive: outcome [1] | Potency [2] | outcome [3] | max response [4] 2.54% | outcome [5] | outcome [6] | outcome [7] | outcome [8] | Potency [9] | Potency [10] | Potency [11] | outcome [12] | Potency [13] | Potency [14] | outcome [15] | Potency [16] | Potency [17] | outcome [18] | Potency [19]

CC(=O)NCCCCCC(=O)O
inactive: outcome [1] | Potency [2] | Potency [20] | outcome [5] | outcome [6] | outcome [7] | outcome [8] | Potency [9] | Potency [10] | Potency [11] | outcome [12] | Potency [13] | Potency [14] | outcome [15] | Potency [16] | outcome [18] | Potency [19]

CCOC(=O)CC(=O)c1ccccc1
inactive: outcome [1] | Potency [2] | outcome [3] | max response [4] 10.1% | outcome [5] | outcome [6] | outcome [7] | outcome [8] | Potency [9] | Potency [10] | Potency [11] | outcome [12] | Potency [13] | Potency [14] | outcome [15] | Potency [16] | Potency [17] | outcome [18] | Potency [19]

Cc1cc(C(C)(C)C)c(O)c(C)c1CC1=NCCN1
inactive: outcome [1] | Potency [2] | outcome [3] | max response [4] 0.324% | outcome [5] | outcome [6] | outcome [7] | outcome [8] | Potency [9] | Potency [10] | Potency [11] | outcome [12] | Potency [13] | Potency [14] | outcome [15] | Potency [16] | outcome [18] | Potency [19]

CCCCCCCCC1CCC(=O)O1 (stereo unspecified)
inactive: outcome [1] | Potency [2] | Potency [20] | outcome [5] | outcome [6] | outcome [8] | Potency [9] | Potency [10] | Potency [11] | outcome [12] | Potency [13] | Potency [14] | outcome [15] | Potency [16] | Potency [17] | outcome [18] | Potency [19]

CC(=O)Nc1ccc(S(=O)(=O)Nc2ccc([N+](=O)[O-])cc2)cc1
inactive: outcome [1] | Potency [2] | outcome [3] | max response [4] -8.9% | outcome [5] | outcome [6] | outcome [7] | outcome [8] | Potency [9] | Potency [10] | Potency [11] | outcome [12] | Potency [13] | Potency [14] | outcome [15] | Potency [16] | Potency [17] | outcome [18] | Potency [19]

C=Cc1ccccn1
inactive: outcome [1] | Potency [2] | Potency [20] | max response [4] -0.127% | outcome [5] | outcome [6] | outcome [7] | outcome [8] | Potency [9] | Potency [10] | Potency [11] | outcome [12] | Potency [13] | Potency [14] | outcome [15] | Potency [16] | Potency [17] | outcome [18] | Potency [19]

CC(N)C(=O)OC(C)(C)Cc1ccc(Cl)cc1 (stereo unspecified)
inactive: outcome [1] | Potency [2] | Potency [20] | max response [4] -11.9% | outcome [5] | outcome [6] | outcome [7] | outcome [8] | Potency [9] | Potency [11] | outcome [12] | Potency [13] | Potency [14] | outcome [15] | Potency [16] | Potency [17] | outcome [18] | Potency [19]

O=C(O)c1cc(Cl)cc([N+](=O)[O-])c1Cl
inactive: outcome [1] | Potency [2] | Potency [20] | max response [4] 21% | outcome [5] | outcome [6] | outcome [7] | outcome [8] | Potency [9] | Potency [11] | outcome [12] | Potency [13] | Potency [14] | outcome [15] | Potency [16] | Potency [17] | outcome [18] | Potency [19]

CCO[Si](CCCS)(OCC)OCC
inactive: outcome [1] | Potency [2] | outcome [3] | max response [4] 16.1% | outcome [5] | outcome [6] | outcome [7] | outcome [8] | Potency [9] | Potency [10] | Potency [11] | outcome [12] | Potency [13] | outcome [15] | Potency [19]

O=C(OCc1ccccc1)C(=O)OCc1ccccc1
inactive: outcome [1] | Potency [2] | outcome [3] | max response [4] 1.62% | outcome [5] | outcome [6] | outcome [7] | outcome [8] | Potency [9] | Potency [10] | Potency [11] | outcome [12] | Potency [13] | Potency [14] | outcome [15] | Potency [16] | Potency [17] | outcome [18] | Potency [19]

CC(C)NCC(O)COc1cccc2[nH]ccc12 (stereo unspecified)
inactive: outcome [1] | Potency [2] | outcome [3] | max response [4] -0.192% | outcome [5] | outcome [6] | outcome [7] | outcome [8] | Potency [9] | Potency [10] | Potency [11] | outcome [12] | Potency [13] | Potency [14] | outcome [15] | Potency [16] | Potency [17] | outcome [18] | Potency [19]

O=C(O)CCSSCCC(=O)O
inactive: outcome [1] | Potency [2] | Potency [20] | max response [4] 7.07% | outcome [5] | outcome [8] | Potency [9] | Potency [10] | Potency [11] | outcome [12] | Potency [13] | Potency [14] | outcome [15] | Potency [16] | outcome [18] | Potency [19]

CCC(C=O)CC
inactive: outcome [1] | Potency [2] | Potency [20] | max response [4] -5.72% | outcome [5] | outcome [6] | outcome [7] | outcome [8] | Potency [9] | Potency [11] | outcome [12] | Potency [13] | Potency [14] | outcome [15] | Potency [16] | Potency [17] | outcome [18] | Potency [19]

CCCCCCCCSCC
inactive: outcome [1] | Potency [2] | Potency [20] | outcome [6] | outcome [7] | outcome [8] | Potency [9] | Potency [10] | Potency [11] | outcome [12] | Potency [13] | Potency [14] | outcome [15] | Potency [16] | Potency [17] | outcome [18] | Potency [19]

FC(F)(F)c1ccccc1-n1ccnc1
inactive: outcome [1] | Potency [2] | Potency [20] | max response [4] -3.14% | outcome [5] | outcome [6] | outcome [7] | outcome [8] | Potency [9] | Potency [10] | Potency [11] | outcome [12] | Potency [13] | Potency [14] | outcome [15] | Potency [16] | outcome [18] | Potency [19]
